Test [1] can be described thus: qHTS assay to identify small molecule antagonists of the estrogen receptor alpha (ER-alpha) signaling pathway using the BG1 cell line in the presence of 0.1 nM 17-beta-estradiol - cell viability counter screen (AID 1259241). Note: nearly all actives have a fitted effect of over 40% in size. In short, it runs like this:
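Viability in VM7Luc4E2 cells after 22 hr compound exposure under 0.1 nM 17beta-estradiol stimulation, by CellTiter-Fluor.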
In general terms: In qHTS, concentration-response curves come from the screen itself.

Test [2] in a line: qHTS assay to identify small molecule antagonists of the androgen receptor (AR) signaling pathway using the MDA cell line in the presence of 0.5 nM R1881 - cell viability counter screen (AID 1259242). Note: nearly all actives have a fitted effect of over 45% in size. A digest of the protocol:
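qHTS format. MDA-kb2 (MMTV-luc, AR/GR responsive) + cpd + 0.5 nM R1881 final, 16 hr 37C/0% CO2 → CellTiter-Fluor 30 min → fluorescence intensity.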

A short description of test [3]: qHTS assay to identify small molecule HDAC inhibitors - cell viability counter screen (AID 1259365). Note: series mostly up to about 92 µM; nearly all actives have a fitted effect of over 50% in size. In short, it runs like this: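 Cytotoxicity was gauged in wild-type HCT-116 cells after a brief 2hr treatment with DMSO-dissolved compounds at 37C and 5% CO2, using CellTiter-Glo luminescence developed for 30min at room temperature.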
A short description of test [4]: qHTS assay to identify small molecule agonists of the sonic hedgehog signaling (Shh) pathway - cell viability counter screen (AID 1259366). Note: nearly all actives have a fitted effect of over 50% in size. In short, it runs like this: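 Stable Gli1-Luc NIH/3T3 clone, 2,000 cells/well. Compound exposure 24hr at 37C. Read-out: CellTiter-Fluor fluorescence.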
The nature of test [5]: qHTS assay to identify small molecule antagonists of the sonic hedgehog signaling (Shh) pathway - cell viability counter screen (AID 1259367). Note: nearly all actives have a fitted effect of over 55% in size. In short, it runs like this:
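CellTiter-Fluor signal in conditioned medium-stimulated 3T3 Gli1-Luc cells, 23 hr compound exposure, 37C.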

Test [6] is described as follows: qHTS assay to identify small molecule agonists of the sonic hedgehog signaling (Shh) pathway (AID 1259368; calls by dose curve;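 note: NIH/3T3-derived 3T3Gli1-Luc cells carrying a stable Gli1-driven firefly luciferase reporter; series mostly up to about 92 µM; nearly all actives have a fitted effect of over 15% in size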). In short, it runs like this:
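Quantitative high-throughput format using a Gli1-driven firefly luciferase reporter line derived from NIH/3T3 cells. After a 24 hr compound treatment at 37 C and 5% CO2, luminescence reported Gli1 response element activity.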

The nature of test [7]: qHTS assay to identify small molecule antagonists of the sonic hedgehog signaling (Shh) pathway (AID 1259369; calls by dose curve; note: nearly all actives have a fitted effect of over 45% in size; note: potency is the fitted concentration of half-maximal effect). In short, it runs like this: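 Stable Gli1-Luc reporter NIH/3T3 clone; quantitative HTS in stimulated mode with conditioned medium. Luminescence measured after 24hr compound treatment at 37 C.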
The nature of test [8]: qHTS assay to identify small molecule agonists of the androgen receptor (AR) signaling pathway in the presence of an antagonist - cell viability counter screen (AID 1259379).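 Note: MDA-kb2 human breast cancer cells carrying an MMTV luciferase reporter; series mostly up to about 92 µM; nearly all actives have a fitted effect of over 25% in size.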 In short, it runs like this:
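Nilutamide-containing (3.0uM final) MDA-kb2 cultures, 3,000 cells/well, were treated with compounds across 15 concentrations. After 16 hr at 37C with no CO2, cell viability was determined by CellTiter-Fluor fluorescence in the luciferase assay wells.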

Test [9] is described as follows: qHTS assay to identify small molecule agonists of the estrogen receptor beta (ER-beta) signaling pathway - cell viability counter screen (AID 1259380). Note: nearly all actives have a fitted effect of over 30% in size. In short, it runs like this: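 Steps: plate ER-beta-UAS-bla HEK293T cells, rest 6 hr; add compounds in DMSO; incubate 16 hr at 37C, 5% CO2; add FRET substrate 2 hr; add CellTiter-Glo, wait 30 min at room temperature; read luminescence.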

Test [10] is described as follows: qHTS assay to identify small molecule antagonists of the estrogen receptor beta (ER-beta) signaling pathway - cell viability counter screen (AID 1259382). Note: series mostly up to about 92 µM; nearly all actives have a fitted effect of over 55% in size. A digest of the protocol: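 Viability is scored by CellTiter-Glo luminescence (30 min, room temperature) in ER-beta-UAS-bla HEK293T wells already read for reporter fluorescence. Compound exposure lasts 16 hr at 37C alongside 1nM 17-beta-estradiol in charcoal-stripped serum medium.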

A short description of test [11]: qHTS assay to identify small molecule agonists of the estrogen receptor alpha (ER-alpha) signaling pathway in the presence of an antagonist - cell viability counter screen (AID 1259386).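 Note: series mostly up to about 92 µM; cells exposed to compounds for 22 h at 37 °C before the viability read; nearly all actives have a fitted effect of over 30% in size.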 A digest of the protocol:
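In this counter screen, compound effects on VM7Luc4E2 viability were tested in the presence of the antagonist ICI-182,780 at 10.0nM final. Compounds were dosed at 15 concentrations, exposure lasted 22hr, and the CellTiter-Fluor signal was read.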

For test [12], the target named is Estrogen receptor beta (Homo sapiens) (UniProt Q92731). Nature of the test: qHTS assay to identify small molecule antagonists of the estrogen receptor beta (ER-beta) signaling pathway (AID 1259378; active = well fitted inhibition curve with a large enough effect in the signal ratio in the repeat runs, not every such curve was filed as active; the % refers to the signal ratio). In short, it runs like this: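 Antagonist mode: compounds added to beta-lactamase reporter HEK293T ER-beta-UAS cells stimulated with E2 (1nM final), 16 hr at 37C. LiveBLAzer B/G FRET substrate, 2 hours room temperature, fluorescence read-out.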
Sequence of Estrogen receptor beta (Homo sapiens) (Q92731 whole entry, looked up): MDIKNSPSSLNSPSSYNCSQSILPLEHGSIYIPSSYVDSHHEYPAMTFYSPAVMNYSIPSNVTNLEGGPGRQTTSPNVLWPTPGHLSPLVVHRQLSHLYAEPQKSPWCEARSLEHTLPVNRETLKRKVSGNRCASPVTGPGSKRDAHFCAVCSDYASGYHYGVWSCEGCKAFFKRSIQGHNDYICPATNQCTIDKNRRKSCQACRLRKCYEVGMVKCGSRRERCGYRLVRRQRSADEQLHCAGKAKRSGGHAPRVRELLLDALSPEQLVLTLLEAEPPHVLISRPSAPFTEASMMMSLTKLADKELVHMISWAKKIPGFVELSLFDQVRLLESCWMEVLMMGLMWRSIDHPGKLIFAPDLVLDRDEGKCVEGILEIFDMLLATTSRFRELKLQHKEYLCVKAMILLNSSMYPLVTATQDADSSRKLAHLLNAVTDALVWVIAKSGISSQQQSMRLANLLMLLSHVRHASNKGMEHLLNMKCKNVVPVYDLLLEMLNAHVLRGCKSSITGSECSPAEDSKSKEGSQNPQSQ

Test [13] has as its target Thyrotropin receptor (Homo sapiens) (UniProt P16473). Nature of the test: qHTS assay to identify small molecule antagonists of the thyroid stimulating hormone receptor (TSHR) signaling pathway (AID 1259385; calls by dose curve; note: nearly all actives have a fitted effect of over 20% in size; note: potency is the fitted concentration of half-maximal effect). In short, it runs like this: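 Antagonist mode: compound-treated TSHR-expressing HEK293 cells were stimulated with 1.5 ng/mL TSH (final) in presence of Ro20-1724 for 30 min at RT. HTRF cAMP detection after 1 h; each compound tested at 15 concentrations, triplicate.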

Test [14] addresses Androgen receptor (Homo sapiens) (UniProt P10275). Kind of test: qHTS assay to identify small molecule antagonists of the androgen receptor (AR) signaling pathway using the MDA cell line in the presence of 0.5 nM R1881 (AID 1259243). Note: nearly all actives have a fitted effect of over 50% in size. A digest of the protocol: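 Antagonist mode quantitative HTS in MDA-kb2 MMTV-luciferase cells, agonist R1881 at 0.5 nM final, 16 hr exposure at 37C and 0% CO2, luminescent detection.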

Test [15] is described as follows: qHTS assay to identify small molecule HDAC inhibitors (AID 1259364).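 Note: wild-type HCT-116 cells with endogenous class I/II HDAC activity; top concentration of the series differs between compounds; nearly all actives have a fitted effect of over 45% in size.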 In short, it runs like this: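 Quantitative high-throughput format: overnight-seeded HCT-116 cells got compounds for 2 hr at 37C; HDAC-Glo I/II reagent added, 30 min RT, luminescence measured.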
For test [16], the target named is Estrogen receptor beta (Homo sapiens) (UniProt Q92731). Kind of test: qHTS assay to identify small molecule agonists of the estrogen receptor beta (ER-beta) signaling pathway (AID 1259377; active = well fitted activation curve with a large enough effect in the signal ratio in the repeat runs, not every such curve was filed as active; the % refers to the signal ratio). In short, it runs like this:
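Measured by fluorescence intensity from a B/G FRET beta-lactamase substrate (2 h, room temperature) in ER-beta-UAS-bla HEK293T cells treated with DMSO-dissolved compounds for 16 hr at 37C and 5% CO2.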

The nature of test [17]: qHTS assay to identify small molecule agonists or antagonists of the thyroid stimulating hormone receptor (TSHR) signaling pathway - wild type cell line counter screen (AID 1259384; calls by dose curve). A digest of the protocol:
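Counter screen in untransfected Hek293: compounds (15-point titration, triplicate) plus phosphodiesterase inhibitor Ro20-1724 added after 18 h plating; 30 min RT. Intracellular cAMP via competitive d2/cryptate immunoassay, 1 h incubation.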

A short description of test [18]: qHTS assay to identify small molecule phospholipidosis (PLD) inducers (AID 1259344; active = well fitted curve in the direction sought with a large enough effect; an effect the other way counts as inactive or inconclusive). A digest of the protocol:
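Accumulated phospholipid, stained red by LipidTOX during 24 h compound treatment of HepG2 cells at 37 C, is quantified from images as pit number and intensity, normalised per cell using Hoechst-stained nuclei.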

The target of test [19] is Estrogen receptor (Homo sapiens) (UniProt P03372). Nature of the test: qHTS assay to identify small molecule antagonists of the estrogen receptor alpha (ER-alpha) signaling pathway using the BG1 cell line in the presence of 0.1 nM 17-beta-estradiol (AID 1259244). Note: nearly all actives have a fitted effect of over 50% in size. In short, it runs like this:
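Reporter is a stably transfected luciferase under four estrogen responsive elements in VM7Luc4E2 cells expressing native full-length ER-alpha; inhibition of 0.1 nM (final) 17beta-estradiol-driven signal over 22 h is read by luminescence.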

Test [20] shares this target. Nature of the test: qHTS assay to identify small molecule agonists of the estrogen receptor alpha (ER-alpha) signaling pathway in the presence of an antagonist (AID 1259383; calls by dose curve; note: top concentration of the series differs between compounds; nearly all actives have a fitted effect of over 15% in size). A digest of the protocol: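 Readout was ERE-driven luciferase luminescence in VM7Luc4E2 cells, which express full-length ER-alpha endogenously. Compounds were tested at 15 concentrations for 22hr alongside 10.0nM ICI-182,780 (final concentration).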

“And” between values parts separate entries of the source, which are not always exact repeats. Equal values may be shown once. Unmarked numbers belong to inactive results. Records with an inconclusive call do not appear. The source made the active and inactive calls. Unless noted, calls come from the whole dose curve; as a rule, active = well fitted curve in the direction sought with a large enough effect in the repeat runs; inconclusive = weak or mixed curves; inactive = no such curve, though single readings can be large; an effect the other way counts as inactive or inconclusive.
% is set by controls: 0 for no effect and ±100 for the full control effect.

Sequence of Thyrotropin receptor (Homo sapiens) (P16473 whole entry, looked up): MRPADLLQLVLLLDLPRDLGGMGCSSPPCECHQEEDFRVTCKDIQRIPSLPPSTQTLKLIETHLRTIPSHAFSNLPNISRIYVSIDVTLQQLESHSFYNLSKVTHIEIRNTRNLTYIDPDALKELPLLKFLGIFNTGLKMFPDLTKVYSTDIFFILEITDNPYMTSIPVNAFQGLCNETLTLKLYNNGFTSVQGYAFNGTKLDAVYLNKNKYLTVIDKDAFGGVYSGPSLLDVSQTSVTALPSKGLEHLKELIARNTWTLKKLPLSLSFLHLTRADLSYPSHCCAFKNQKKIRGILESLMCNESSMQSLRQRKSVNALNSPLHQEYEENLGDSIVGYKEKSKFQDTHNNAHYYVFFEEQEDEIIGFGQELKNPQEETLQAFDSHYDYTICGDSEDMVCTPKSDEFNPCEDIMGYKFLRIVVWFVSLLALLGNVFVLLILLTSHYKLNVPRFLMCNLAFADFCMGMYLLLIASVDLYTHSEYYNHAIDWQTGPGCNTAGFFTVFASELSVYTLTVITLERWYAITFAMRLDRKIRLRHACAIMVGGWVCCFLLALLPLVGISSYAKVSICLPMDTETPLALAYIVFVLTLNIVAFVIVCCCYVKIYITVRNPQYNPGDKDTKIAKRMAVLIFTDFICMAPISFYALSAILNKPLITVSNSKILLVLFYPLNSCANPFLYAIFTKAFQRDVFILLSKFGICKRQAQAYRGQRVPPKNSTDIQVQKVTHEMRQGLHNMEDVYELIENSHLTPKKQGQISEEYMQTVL
Sequence of Androgen receptor (Homo sapiens) (P10275 whole entry, looked up): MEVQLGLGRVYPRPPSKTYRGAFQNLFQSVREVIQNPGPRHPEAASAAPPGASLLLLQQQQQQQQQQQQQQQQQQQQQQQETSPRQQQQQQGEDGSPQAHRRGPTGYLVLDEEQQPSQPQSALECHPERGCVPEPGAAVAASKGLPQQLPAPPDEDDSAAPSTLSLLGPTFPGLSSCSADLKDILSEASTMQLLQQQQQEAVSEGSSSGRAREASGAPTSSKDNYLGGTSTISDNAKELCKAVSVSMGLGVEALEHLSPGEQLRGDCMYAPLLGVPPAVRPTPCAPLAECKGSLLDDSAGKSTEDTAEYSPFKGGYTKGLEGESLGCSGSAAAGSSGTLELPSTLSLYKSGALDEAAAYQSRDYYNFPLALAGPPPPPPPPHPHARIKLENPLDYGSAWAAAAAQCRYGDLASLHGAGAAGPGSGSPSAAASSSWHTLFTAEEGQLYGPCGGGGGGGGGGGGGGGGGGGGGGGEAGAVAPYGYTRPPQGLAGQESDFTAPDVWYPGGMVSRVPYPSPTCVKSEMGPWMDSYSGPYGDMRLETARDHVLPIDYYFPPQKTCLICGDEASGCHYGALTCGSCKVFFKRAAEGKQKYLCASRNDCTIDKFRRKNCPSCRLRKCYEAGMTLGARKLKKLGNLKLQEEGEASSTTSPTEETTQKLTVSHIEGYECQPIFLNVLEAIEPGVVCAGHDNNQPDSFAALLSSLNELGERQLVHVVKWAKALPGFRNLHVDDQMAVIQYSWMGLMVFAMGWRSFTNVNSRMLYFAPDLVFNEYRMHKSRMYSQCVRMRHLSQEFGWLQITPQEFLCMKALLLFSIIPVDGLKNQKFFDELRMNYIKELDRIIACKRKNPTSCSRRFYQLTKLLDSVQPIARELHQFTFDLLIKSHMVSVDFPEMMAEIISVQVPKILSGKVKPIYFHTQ
Sequence of Estrogen receptor (Homo sapiens) (P03372 whole entry, looked up): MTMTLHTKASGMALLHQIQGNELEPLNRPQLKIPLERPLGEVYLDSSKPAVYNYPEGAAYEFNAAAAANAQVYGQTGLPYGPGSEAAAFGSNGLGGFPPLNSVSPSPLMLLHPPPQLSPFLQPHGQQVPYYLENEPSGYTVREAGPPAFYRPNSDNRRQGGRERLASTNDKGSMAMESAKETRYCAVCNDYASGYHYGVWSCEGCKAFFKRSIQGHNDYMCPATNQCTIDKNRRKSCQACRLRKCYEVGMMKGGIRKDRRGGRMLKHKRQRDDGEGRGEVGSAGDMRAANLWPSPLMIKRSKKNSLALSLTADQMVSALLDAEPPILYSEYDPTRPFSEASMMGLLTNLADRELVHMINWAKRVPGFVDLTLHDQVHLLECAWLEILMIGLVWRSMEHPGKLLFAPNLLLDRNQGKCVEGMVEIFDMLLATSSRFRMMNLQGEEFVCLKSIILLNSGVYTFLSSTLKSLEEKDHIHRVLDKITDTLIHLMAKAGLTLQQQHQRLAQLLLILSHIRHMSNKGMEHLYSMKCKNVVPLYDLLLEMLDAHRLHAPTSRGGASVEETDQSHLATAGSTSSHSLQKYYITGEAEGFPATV

With `C[N+](C)(C)CCCCCC[N+](C)(C)C`, the outcome in test [1], in test [3] and in test [6] was inactive. In addition, the Potency entry in test [2], in test [4], in test [5], in test [7], in [8] and in [9] was “inactive” each time. In addition, the Potency entry in test [10] and in [11] was “inactive” in each case.
Regarding `Brc1c(NC2=NCCN2)ccc2nccnc12`, the result in test [1], in test [3], in test [6] and in test [12] was inactive. Besides, the Potency entry in test [2], in test [4], in test [5], in [7], in test [8] and in test [10] was “inactive” throughout. The Potency result in test [13] and in test [11] was “inactive” in each case.
As to `CCCCOCCOCCOCc1cc2c(cc1CCC)OCO2`, the result in test [1], in test [3], in [6], in test [16], in test [12] and in [17] was inactive. The Potency entry in test [14], in [15], in test [4], in test [5], in test [8] and in test [9] was “inactive” throughout. Further, the Potency entry in test [10] and in test [11] was “inactive” throughout. For the same molecule, the Potency in test [7] was 1.39 µM (active) and 2.66 µM (active); in [13], 23.7 µM (active).
`CCC(C)S` (stereo unspecified): the activity change, negative = cytotoxicity was 5.76% [at 3.27 µM] in test [1]; 1.61% [at 3.27 µM] in test [3]; -0.314% [at 3.27 µM] in [8]; 4.81% [at 3.32 µM] in test [9]; 6.44% [at 3.27 µM] in test [10]; 1.97% [at 3.27 µM] in [11]. Further, the viability change, negative = cytotoxic in [2] was 1.28% [at 3.26 µM]; in [4], 3.35% [at 3.27 µM]; in [5], 3.76% [at 3.27 µM]. For the same molecule, the activity change, negative = inhibition in test [15] is 0.148% [at 3.27 µM]; in test [7] it was 17.6% [at 3.27 µM]; in test [13], -0.487% [at 3.27 µM]. For the same molecule, the activity change in test [6] is -0.25% [at 3.27 µM]. For the same molecule, in test [16], the activation is 0.578% [at 3.32 µM]. Besides, in test [12], the activity, negative = inhibition was 9.7% [at 3.27 µM].
With `CCOC(=O)c1c(C)n(C)c2ccc(O)cc12`, the outcome in [1], in test [3] and in test [17] was inactive. For the same molecule, the Potency result in [14], in test [18], in [15], in test [4], in test [5] and in test [7] was “inactive” throughout. Moreover, the Potency entry in test [8], in test [10], in test [13] and in test [11] was “inactive” in each case.
Consider `C=CCOCC(CC)(CO)COCC=C`, for which the result in test [1], in test [3], in test [16], in test [12] and in [17] was inactive. In addition, the Potency result in test [2], in test [4], in test [5], in [8], in test [9] and in test [10] was “inactive” throughout. For the same molecule, the Potency entry in test [13] and in [11] was “inactive” each time.
Consider `NS(=O)(=O)c1cc2c(cc1Cl)NC(C1CC3C=CC1C3)NS2(=O)=O` (stereo unspecified), for which the outcome in test [1], in test [19], in test [3], in test [6], in test [16] and in [12] was inactive. Moreover, the Potency entry in test [14], in [15], in [4], in test [5], in test [7] and in test [8] was “inactive” throughout. The Potency result in test [9], in [10], in [20] and in test [11] was “inactive” in each case.
